# Hits are enriched below; roughly 4.2% of the tested compounds scored in any of these assays.
# TRPV1 agonist – activates the human vanilloid receptor TRPV1. TRPV1-expressing cells, Fluo-8 calcium influx, agonist mode. activation, % at 8.33 µM. 320,000 tested, 0.19% active; in the data active = activation above about 80%; inconclusive = between about 30% and that limit; note: 0% is about no effect
# Target sequence (Q8NER1 whole entry, looked up): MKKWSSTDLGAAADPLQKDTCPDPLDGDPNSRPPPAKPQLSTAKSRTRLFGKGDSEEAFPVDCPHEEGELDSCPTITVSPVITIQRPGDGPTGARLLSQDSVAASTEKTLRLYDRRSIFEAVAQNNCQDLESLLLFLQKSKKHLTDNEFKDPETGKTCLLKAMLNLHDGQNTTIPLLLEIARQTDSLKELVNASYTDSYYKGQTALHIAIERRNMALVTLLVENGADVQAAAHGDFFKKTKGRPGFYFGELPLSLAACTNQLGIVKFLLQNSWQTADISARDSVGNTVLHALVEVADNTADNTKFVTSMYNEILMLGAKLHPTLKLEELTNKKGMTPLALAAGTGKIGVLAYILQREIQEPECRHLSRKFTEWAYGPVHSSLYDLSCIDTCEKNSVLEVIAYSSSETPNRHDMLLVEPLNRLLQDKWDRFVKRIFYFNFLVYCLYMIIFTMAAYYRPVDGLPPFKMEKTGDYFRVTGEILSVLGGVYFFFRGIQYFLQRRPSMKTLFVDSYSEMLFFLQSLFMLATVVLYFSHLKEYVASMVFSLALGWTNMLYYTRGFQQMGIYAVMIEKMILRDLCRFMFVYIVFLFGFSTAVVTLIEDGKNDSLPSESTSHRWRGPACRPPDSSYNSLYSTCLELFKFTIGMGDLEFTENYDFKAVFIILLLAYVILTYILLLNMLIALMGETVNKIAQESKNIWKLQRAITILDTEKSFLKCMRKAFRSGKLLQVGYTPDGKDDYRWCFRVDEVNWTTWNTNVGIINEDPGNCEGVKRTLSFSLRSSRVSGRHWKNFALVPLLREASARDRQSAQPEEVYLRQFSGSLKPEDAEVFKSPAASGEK
#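 Fluo-8 calcium influx in TRPV1-expressing cells, kinetic read (ex 480/em 520 nm). Compound added and read 3 min for agonist activity, followed by capsaicin at EC20 final and 2 min further read for enhancement.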
# D1 ag – human D1 receptor agonism. P21728. HEK293 T-REx D1 cells, calcium flux, agonist mode. activation, % at 2 µM. 360,000 tested, 1% active. AID 504660; in the data active = activation above about 30%; note: 0% is about no effect
#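 Inducible HEK293 T-REx D1 cells, force-coupled to calcium signalling, were plated at 4000 cells/well with tetracycline and held overnight at 30 C. After no-wash calcium dye loading, compound-evoked calcium rise over 180 s flagged agonists.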
# TRPV1 potentiator – human TRPV1 potentiation; Q8NER1; TRPV1-expressing cells, Fluo-8 calcium influx, capsaicin EC20 potentiation; potentiation, % at 8.33 µM; 320,000 tested, 0.02% active; AID 540277; in the data active = potentiation above about 80%; inconclusive = between about 30% and that limit; note: 0% is about no effect
#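 Fluo-8 calcium influx in TRPV1-expressing cells, kinetic read (ex 480/em 520 nm). Compound added and read 3 min for agonist activity, followed by capsaicin at EC20 final and 2 min further read for enhancement.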
# D1 potentiator – enhances dopamine response at the human D1 receptor. potentiation, % at 10 µM. HEK293 TREx D1 cells, calcium flux, dopamine EC20 potentiation. AID 504651. 360,000 tested, 0.036% active. P21728; in the data active = potentiation above about 30%; note: 0% is about no effect
# D1 antag – antagonists of human D1 dopamine receptor; P21728; HEK293 TREx D1 cells, calcium flux, dopamine EC80; hits give low values; activity change, negative = inhibition, % at 10 µM; 360,000 tested, 3.2% active; in the data active = activity change below about -30%; note: % is set by controls: 0 for no effect and ±100 for the full control effect
#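 HEK293 T-REx cells expressing inducible, force-coupled D1 receptor; no-wash Ca dye, 30–90 min RT. Cmpd → 180 s read at 1 Hz → EC80 DA → 180 s read.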
# * marks the source's active call; other numbers are inactive results; ? = inconclusive; / = not tested or not shown; ! = not active in a repeat.
SMILES,TRPV1 agonist,D1 ag,TRPV1 potentiator,D1 potentiator,D1 antag
O=C(CN1C(=O)COc2ccc(S(=O)(=O)N3CCCCCC3)cc21)N1CCN(c2ccc(F)cc2)CC1,/,0,/,2,14
O=C(CSc1n[nH]c(=O)n1C1CC1)Nc1ccccc1,0,1,-2,-5,-7
CC1Cc2ccccc2N1S(=O)(=O)c1cccc(C(=O)NCc2ccncc2)c1 (stereo not given),?,14,10,/,-54*
Nc1nc(-c2ccc(Br)cc2)cs1,-3,0,-2,-6,-19
Cc1ccc(CNC(=O)CCCN2C(=O)c3cccnc3Oc3ccc(Cl)cc32)cc1,/,1,/,-1,0
CC(=O)Nc1ccc(Sc2ncccc2C(=O)Nc2ccc(F)cc2)cn1,11,99*,1,2,3
O=C(c1cc(-c2ccc(Cl)cc2)on1)N(Cc1cccc(F)c1)Cc1ccco1,/,33*,/,0,-4
Nc1nc(N2CCN(C/C=C/c3ccccc3)CC2)nc2ccccc12,-1,40*,-16,-19,-50*
CN1CCN(CCOc2ccc(-c3ccccc3)cc2)CC1,11,19,-4,-6,-5
CCOc1ccc(S(=O)(=O)N2CCCCC2)cc1NC(=O)C1COc2ccccc2O1 (stereo not given),-1,6,12,-10,0
O=C(CCc1ccccc1)NC(=S)Nc1ccccc1[N+](=O)[O-],-2,-1,-9,-1,-34*
O=C(O)CCCNS(=O)(=O)c1cccs1,2,2,-1,-7,-58*
Cc1cc(C)cc(NC(=O)c2ccc3c(c2)CCN3S(C)(=O)=O)c1,?,10,-7,-10,-13
CCc1ccc(C(=O)COC(=O)c2cnc(C)cn2)cc1,-3,6,4,-9,-33*
Cc1c(CC(=O)NCCc2ccc(Cl)cc2)c(=O)oc2c(C)c3occ(C(C)(C)C)c3cc12,/,1,/,0,0
Cc1ccc(CN2CCNC(=O)C2CC(=O)N(C)C2CCOCC2)cc1 (stereo not given),-4,2,-7,-6,-33*
COc1cc(NC(=O)CCS(=O)(=O)c2ccc3c(c2)CC(=O)N3C)cc(OC)c1OC,/,5,/,-5,-77*
COc1cc(OC)cc(C(=O)NC2CCN(CCCOc3ccccc3)CC2)c1,2,7,5,-20,-37*
Cc1ccc(Cl)cc1N1CCN(C(=O)c2ccc3nc(N4CCC(C)CC4)sc3c2)CC1,/,1,/,-3,-3
COc1cccc(NC(=O)CN2C(=O)NC(C)(c3ccc(C)cc3)C2=O)c1 (stereo not given),5,34*,1,-9,-2
COc1ccc(/C=N/Nc2ccccc2C(=O)O)cc1Cn1cc([N+](=O)[O-])cn1,/,1,/,-10,-32*
O=C(NCc1ccccc1Cl)c1ccc(CS(=O)Cc2ccc(Cl)cc2)o1 (stereo not given),6,3,11,6,-46*
COC(=O)c1cn(NC(=O)c2ccc(OC)c(OC)c2)c(=O)c2ccccc12,-2,7,?,-4,-11
Cc1ccc(Cl)cc1-n1c(=O)c2sc3ccccc3c2n(Cc2ccccc2)c1=O,/,5,/,0,14
COc1cccc(CNCc2ccc(OC)cc2OC)c1,5,6,-27,-7,-15
SMILES,TRPV1 agonist,D1 ag,TRPV1 potentiator,D1 potentiator,D1 antag
Cc1noc(/C=C/N(C)C)c1S(=O)(=O)N1CCCC(C(=O)NCc2ccccc2Cl)C1 (stereo not given),0,2,5,-4,-51*
Cc1cccc2sc(N(CCCN(C)C)C(=O)COc3ccc(Cl)cc3)nc12,13,18,-9,-3,-8
CSc1ccc(S(=O)(=O)NCC(=O)OCC(=O)N(Cc2ccccc2)C(C)C)cc1[N+](=O)[O-],2,0,7,-10,-35*
CCC(=O)N1CCc2cc(Br)cc(S(=O)(=O)CCC(=O)Nc3cccc(CC)c3)c21,/,2,/,-1,-1
O=C(CCc1nc2ccccc2s1)OCC(=O)c1ccccc1,11,2,-5,-6,-1
CCn1cc(C(=O)NCc2ccccc2OC)c(=O)c2cc(S(=O)(=O)N3CCCCC3)ccc21,/,4,/,5,9
COc1ccc(NC(=O)C2CCN(c3cnccn3)CC2)cc1Cl,28,5,-11,-6,-58*!
COc1ccc(CC(=O)NCc2ccc3c(c2)CCN3C(=O)c2ccc(C)cc2)cc1OC,/,-1,/,-2,-9
Brc1ccc(-c2csc(Nc3nc(-c4ccc(Br)cc4)cs3)n2)cc1,-2,1,?,-14,-30*
Cc1ccc(C(=O)Nc2ccc(F)cc2)cc1S(=O)(=O)N1CCOCC1,/,8,/,0,-10
O=C(NC(NNc1ccc([N+](=O)[O-])cc1)(C(F)(F)F)C(F)(F)F)c1ccc(Cl)cc1,0,31*,?,-10,-54*
CCOc1ccc(Br)cc1S(=O)(=O)NC1CCCC1,18,0,-12,-5,8
CN(C)S(=O)(=O)c1cccc(NC(=O)c2cnccn2)c1,3,1,6,1,3
COc1ccc(-c2noc(=O)n2Cc2cc(C)ccc2C)cc1,3,4,-7,7,8
C=C(C)n1c(=O)n(Cc2ccc(C)cc2)c2ccccc21,9,-1,12,-1,0
Cc1ccc(-n2c(C)nc3c(cnn3-c3ccc(C)c(C)c3)c2=O)cc1C,5,0,-9,1,6
Cc1nn2c(=O)cc(COC(=O)c3cccc(NC(=O)c4cccs4)c3)nc2s1,/,0,/,0,8
COc1ccccc1C(=O)Nc1cc(Cl)ccc1O,2,1,2,-3,-22
CC(=O)Nc1cccc(-c2cn3ccccc3n2)c1,2,1,2,12,2
CCOc1ccc(/C=C2\SC(=S)NC2=O)cc1OC,-1,1,2,0,-10
Cc1ccccc1Cn1nnc2c(=O)[nH]c(C3CCN(C(=O)c4ccccc4)CC3)nc21,/,0,/,-1,3
CC(Cc1cccs1)NC(=S)Nc1ccc(Cl)cc1 (stereo not given),?,22,-13,-9,-60*
COc1ccc(NC(=O)C2CCCN(c3nc(C)cc(C)n3)C2)cc1 (stereo not given),?,2,-12,0,-4
Cc1ccc(C)c(Nc2nnc(-c3ccc(C)c(S(=O)(=O)N4CCN(C)CC4)c3)c3ccccc23)c1,/,-3,/,1,-31*
C=CCn1c(SCCCC)nc(O)cc1=O,10,79*,-6,4,-15
CCCN(C(=O)CCc1nc(-c2ccc(OC)cc2)no1)c1ccccc1F,/,6,/,-2,-7
COc1ccc(Cn2c(=O)c3oc4ccccc4c3n(CC(=O)Nc3cc(C)cc(C)c3)c2=O)cc1,/,1,/,-2,0
Cc1ccc(Cl)cc1N1CCN(CCCNC(=O)C2COc3ccccc3C2)CC1 (stereo not given),/,41*,/,-2,-37*
